Results published in PubChem BioAssay AID489018 (Southern Research Specialized Biocontainment Screening …, 2010).
Screen size: about 2,300 compounds; about 350 (15%) were called active. The list is a sample of the results. Entries with a potency or affinity are not part of this list. A number with no mark means an inactive call. No rule for the calls is given here.

Experiment: HepG2 cell cytotoxicity, dose response, cytotoxicity control for non-replicating M. tuberculosis project (AID 489018);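 also: HepG2 human liver cells; 100% = vehicle-treated cells and 0% = background signal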
Details: series mostly up to 20 µM; viability: at the top concentration

Going from `CC(/C=C/c1ccccc1)=N\NC(=O)c1ccc2c(c1)OCCO2` to `COc1cccc(-c2nnc(NC(=O)c3cccc(F)c3)o2)c1`, the “viability” value falls from 101% [at 5 µM] to 91.6% [at 5 µM].

Going from `Brc1ccc(-c2ccc(CNCc3ccccn3)o2)cc1` to `Cc1cc(Nc2ccccc2)n(-c2nc3ccccc3[nH]2)n1`, the “viability” value falls from 104% [at 5 µM] to 90.5% [at 5 µM].

Going from `O=C(OCC(=O)N1CCC(c2ccccc2)=N1)c1ccc([N+](=O)[O-])s1` to `O=C(c1ccccc1[N+](=O)[O-])N1N=C(c2ccccc2)CC1(O)C(F)(F)F` (stereo unspecified), the “viability” value falls from 103% [at 5 µM] to 101% [at 5 µM].

Going from `Cc1ccc(C(=O)NNC(=S)NC(=O)c2ccc(Cl)cc2)cc1` to `O=C(CCNc1cccc(Cl)c1)c1ccco1`, the “viability” value rises from 91.2% [at 5 µM] to 98.8% [at 5 µM].

Going from `O=C(Cn1cc([N+](=O)[O-])nc1[N+](=O)[O-])N1CCN(c2ccccc2)CC1` to `O=C(Nc1ccc(S(=O)(=O)N2CCOCC2)cc1)c1ccc([N+](=O)[O-])s1`, the “viability” value rises from 97.3% [at 5 µM] to 104% [at 5 µM].

Going from `O=C1NCC(O)=C1C=Nc1ccccc1O` to `Cc1ccn2c(NC3CCCC3)c(-c3ccccn3)nc2c1`, the “viability” value rises from 100% [at 5 µM] to 107% [at 5 µM].

In the case of `CCc1cccc(OCCCn2ccnc2)c1`, the “viability” value is reported as 101% [at 5 µM].

First: C/C(Cn1nnc([N+](=O)[O-])n1)=N\NC(=O)c1ccncc1
Second: Cc1ccc(C(=O)Nc2nnc(-c3ccncc3)o2)cc1
The “viability” value of the first is lower: 83.8% for the first, 103% for the second.

First: COC(=O)CN(C#N)c1nc(SC)nc(N(C)C)n1
Second: COc1ccc(-c2nnc(NC(=O)C3=COCCO3)o2)cc1
The “viability” value of the first is higher: 103% for the first, 81.8% for the second.

First: O=C1CCC/C(=N/Nc2ccc(Cl)cc2)C1
Second: O=C(Nc1nnc(-c2ccc(Cl)cc2)o1)c1cccc(N2C(=O)CCC2=O)c1
The “viability” value of the first is lower: 87.1% for the first, 96.9% for the second.

Compared with `CCOCCOC(=O)c1ccc(NC(=O)C2COc3ccccc3O2)cc1` (stereo unspecified), `CCOc1ccc(/C=N/OCC(=O)Nc2ccc3c(c2)OCO3)cc1` is lower in “viability” value: 107% for the first, 94.3% for the second.

Going from `Cc1cc(Cl)ccc1OC(C)C(=O)Nc1ccc([N+](=O)[O-])cn1` (stereo unspecified) to `COc1cccc(NC(=O)c2ccc(Cn3cc([N+](=O)[O-])cn3)o2)c1`, the “viability” value falls from 105% to 97.7%.

First: Cc1ccc(C)c(NC(=O)c2cc([N+](=O)[O-])cc([N+](=O)[O-])c2)c1
Second: Cc1cc(C)n(C(=O)c2ccc([N+](=O)[O-])cc2[N+](=O)[O-])n1
The “viability” value of the first is higher: 116% for the first, 102% for the second.

Going from `O=C(CCc1ccc(Oc2cc([N+](=O)[O-])cc([N+](=O)[O-])c2)cc1)N1CCCCC1` to `Cc1ccccc1-n1ncc2c([N+](=O)[O-])cc([N+](=O)[O-])cc21`, the “viability” value rises from 85.8% to 97%.

First: N/C(=N/OC(=O)c1ccccc1Cl)c1ncc([N+](=O)[O-])s1
Second: O=C(Nc1nnc(-c2ccccc2Cl)o1)c1cccnc1
The “viability” value of the first is higher: 102% for the first, 91.2% for the second.

Compared with `COc1ccc(OC)c(NC(=O)C(=O)NNC(=O)C23CC4CC(CC(C4)C2)C3)c1`, `COc1cccc(C(=O)OCC(=O)c2ccc(Br)s2)c1OC` is higher in “viability” value: 87.2% for the first, 94.5% for the second.

First: Cc1ccc2[nH]c3c(c2c1)CCCC3NCCO (stereo unspecified)
Second: Cc1ccc2c(c1)c1c3n2CCN=C3CCC1
The “viability” value of the first is higher: 101% for the first, 97.6% for the second.

Compared with `O=C(COc1cccc2ccccc12)Nc1nc2ccccc2[nH]1`, `Cc1cc(NC(=O)c2ccccc2F)n(-c2nc3ccccc3[nH]2)n1` is lower in “viability” value: 106% for the first, 100% for the second.

Going from `Cc1cc(Br)ccc1OCCCCN1CCC(C)CC1` to `Cc1ccc(OCCCCn2ccnc2)c(Cl)c1`, the “viability” value rises from 80.7% to 98.8%.

First: CCCCCOc1ccc(CSC2=NCCN2)cc1[N+](=O)[O-]
Second: CCCCOC(=O)Cn1c(-c2ccccc2)nc2ccccc2c1=O
The “viability” value of the first is lower: 93.7% for the first, 104% for the second.

First: CCOC(=O)CCNC(=O)c1ccc2nc(C3CCCCC3)oc2c1
Second: O=C(CC1CCCCC1)NCc1ccccc1
The “viability” value of the first is higher: 103% for the first, 98.8% for the second.

First: CC1=NN(C(=O)c2ccc(Cn3nc(C)c(Br)c3C)cc2)C(O)(C(F)(F)F)C1 (stereo unspecified)
Second: Cn1cccc1/C=C1/C(=O)NC(=S)N(Cc2ccc(F)cc2)C1=O
The “viability” value of the first is lower: 80.5% for the first, 107% for the second.

Compared with `Cc1ccc(OC(=O)c2ccc(Br)o2)cc1`, `COc1cccc(C(=O)Nc2nnc(-c3ccc(F)cc3)o2)c1` is lower in “viability” value: 101% for the first, 80.5% for the second.

Going from `CCOc1ccc(OCC(=O)Nc2ccc(OC)cc2)cc1` to `COc1cccc(C(=O)OCC(=O)Nc2nnc(-c3ccccc3)o2)c1`, the “viability” value falls from 96% to 94%.

Compared with `Cc1ccc(-c2noc(CCC(=O)Nc3cccc(C#N)c3)n2)cc1`, `Cc1cccc(C(=O)Nc2nnc(-c3cccnc3)o2)c1` is lower in “viability” value: 100% for the first, 95.1% for the second.

First: CCN1/C(=C(\O)c2ccccc2)C(=O)c2ccccc2S1(=O)=O
Second: COc1ccc(/C=C2\COc3ccccc3C2=O)cc1OC
The “viability” value of the first is lower: 71% for the first, 93% for the second.

Compared with `Cc1ccc(C(=O)N/N=C\c2ccc(-c3ccc(Cl)cc3)o2)cn1`, `O=C(Nc1nnc(-c2ccc(Cl)cc2)o1)c1ccccc1Br` is lower in “viability” value: 90.8% for the first, 83.9% for the second.

First: CCN1CSC(=S)N(Cc2ccc(OC)cc2)C1
Second: COc1ccc(C(=O)Nc2nnc(C3=COCCO3)o2)cc1
The “viability” value of the first is lower: 86.2% for the first, 96.1% for the second.

Compared with `COc1cc(/C=N/N(C)C)ccc1OC(=O)c1cccs1`, `COc1ccc(C(=O)Nc2nnc(-c3ccccc3)o2)cc1OC` is lower in “viability” value: 108% for the first, 90% for the second.

First: O=C(Nc1nnc(-c2ccc(F)cc2)o1)c1cc(Cl)sc1Cl
Second: O=C(Nc1nnc(-c2ccccc2Cl)o1)c1ccco1
The “viability” value of the first is lower: 89.7% for the first, 102% for the second.

First: O=C1c2cccc3c([N+](=O)[O-])ccc(c23)C(=O)N1c1ccc(Cl)cn1
Second: CSc1ccccc1NC(=O)c1cc(C(C)C)on1
The “viability” value of the first is lower: 80.3% for the first, 101% for the second.
